In all, about 69,000 compounds went through this assay and about 950 (1.4%) showed an effect of 50% or more. For the sample, strong results were picked, then their nearest neighbours and some compounds at random.

This assay relates to Mycobacterium tuberculosis. Put plainly: Cornell M. t heat shock assay. Further: in the data most compounds retested in dose-response had high values. In kind it is functional, organism-based. Set-up: dose or concentration left out as unconfirmed.
Take `O=C(O)C(F)(F)F.O=C(c1ccco1)N1CCOCC2(C1)CN(c1cccnc1)C(=O)CO2` (stereo not drawn): the “Percent Effect” value worked out at -36.47%.
The figure for `Cc1noc(C)c1CN1CC[C@H]2[C@H]1CCN2CC1CCOCC1.O=C(O)C(F)(F)F.O=C(O)C(F)(F)F` is -9.429%; for `c1csc(C2(NCc3csc(C4CC4)n3)CCCC2)n1` it is 66.7%.
The figure for `CCN1CCCc2cc(-c3cncn3C(C)CN3CCOCC3)ccc21.Cl` (stereo not drawn) is -27.45%; for `CCC(=O)Nc1ccc2c(c1)C1(CCOCC1)CN2CCF.O=C(O)C(F)(F)F` it is 28.61%; for `Cl.NCC1CCCCN1C(=O)Cc1cccc(Cl)c1` (stereo not drawn) it is -16.31%.
Regarding `CC(Cn1cccn1)NCc1csc(COc2ccccc2)n1` (stereo not drawn), the “Percent Effect” value came out at 96.83%.
Consider `Cn1cc(CN2C[C@@H]3COC[C@]3(CNC(=O)c3ccccc3)C2)cn1.O=C(O)C(F)(F)F`, for which the “Percent Effect” value is -17.03%.
With `Cc1cnn(CC2CN(CCCS(C)(=O)=O)CCO2)c1` (stereo not drawn) the figure was 7.266%; with `Cc1cccc(CN2CCC(NCC3CNc4cc(C)nn4C3)CC2)c1` (stereo not drawn), 108.8%; with `CO[C@@H]1CCN(Cc2c(C)noc2C)[C@@H]2CN(Cc3cccnc3)C[C@@H]21.O=C(O)C(F)(F)F.O=C(O)C(F)(F)F.O=C(O)C(F)(F)F`, 14.07%.
The figure for `O=C(O)C(F)(F)F.O=C1[C@H]2CN(Cc3nccs3)C[C@H]2CN1c1ccsc1` is 28.97%; for `Cc1nc(C2CCNC2)nc2c1CCC(=O)N2C.Cl` (stereo not drawn) it is 7.271%; for `CCn1c(CN(C)Cc2cnc(C)s2)nc2cc(F)ccc21` it is -9.437%.
With `CN1CCCC1c1cccc(Cc2ccc(F)cc2)n1` (stereo not drawn) the figure was 24.93%.
`Cc1ccc(N2N=C(C(=O)NCC3CC3)S(=O)(=O)c3cccnc32)cc1`: the “Percent Effect” value is listed as 9.457%.
For `Cc1cnn(CC2CCCCN2CC(=O)Nc2nc(C)cs2)c1` (stereo not drawn), the “Percent Effect” value was 74.94%.
In the case of `Cc1nc(C)n(CC2CCCN2Cc2nc(N)c3ccccc3n2)n1` (stereo not drawn), the “Percent Effect” value was determined as 90.98%.
With `O=C(O)C(F)(F)F.O=C(O)C(F)(F)F.O=C(O)CN1CCC(F)(F)C2(CCN(c3ccccn3)C2)C1` (stereo not drawn) the figure was -7.749%; with `Cc1ccsc1C1CCCCCN1Cc1cn(C)nc1C` (stereo not drawn), 17.22%.
With `CCS(=O)(=O)Nc1ccc2c(c1)C1(CCOCC1)CN2C.O=C(O)C(F)(F)F`, the “Percent Effect” value was determined as 36%.
For the compound `O=C1CCCC2=C1C(c1ccccc1Cl)Nc1nonc1N2` (stereo not drawn), the “Percent Effect” value is on record as 3.129%.
The figure for `CCOCC1CN(Cc2cnn(C)c2)Cc2c1cnn2CC.O=C(O)C(F)(F)F` (stereo not drawn) is -24.32%; for `CCCc1nc(CNC2(c3nccs3)CCCC2)cs1` it is 94.85%; for `Cl.c1ccc(CCNc2cccc(C3CCCNC3)n2)cc1` (stereo not drawn) it is -24.38%.
With `CN(C)C1CCN(C(=O)c2cc(-c3ccn(C)n3)n3ccccc23)CC1.O=C(O)C(F)(F)F` the figure was 44.75%; with `Cc1ccc2c(c1)C(NCc1ccccn1)CC2` (stereo not drawn), 89.07%.
As for `Cc1cnn(CC(C)NCc2nc(-c3ccccn3)no2)c1` (stereo not drawn), the “Percent Effect” value is -11.38%.
With `O=C(O)Cn1ccc(=O)c2cc(Cl)ccc21` the figure was 63.91%.
With `Cc1cnn(CC2CCCCN2Cc2cnc(C)s2)c1` (stereo not drawn) the figure was 18.92%; with `COCCN1CC[C@H]2OCC[C@@H](C(=O)N3CCCO3)[C@H]2C1.O=C(O)C(F)(F)F`, -19.22%.
The figure for `CCOc1ccc2c(c1)CN(Cc1nc3c(cnn3C)c(=O)[nH]1)CC2` is -1.196%.
For `CC1CCN(c2cc(CCC3CCCN3)ncn2)CC1.Cl` (stereo not drawn), the “Percent Effect” value was found to be -19.69%.
On to `COCCN1C(=O)[C@H]2CC[C@@H]1CN(C(=O)CCc1n[nH]c(C)c1C)C2`, for which the “Percent Effect” value is 8.165%.
The figure for `CC(=O)CN1CC2(CCNCC2)COc2ccccc2S1(=O)=O.O=C(O)C(F)(F)F` is -27.15%; for `Cl.O=C(NCc1cccc(Cl)c1)C1=NOC2(CCNC2)C1` (stereo not drawn) it is -31.4%.
With `O=C(O)C(F)(F)F.O[C@@H]1CCN(CC2CC2)[C@H]1Cc1ccccc1` the figure was -16.02%.
The figure for `Cc1cccc(CN2CCc3onc(Cn4cccc4)c3C2)n1.O=C(O)C(F)(F)F` is 14.85%; for `Cc1ccc(C(=O)N2CC[C@@H]3CN(C4CCOCC4)CCO[C@@H]3C2)o1.O=C(O)C(F)(F)F` it is 5.788%; for `O=C(O)C1(Oc2ccc(Cl)cc2)CCN(C2CCOCC2)CC1` it is 51.75%.
Regarding `O=C(O)C(F)(F)F.O=C1C[C@H]2[C@@H](CCN2C(=O)Cc2cccs2)N1Cc1cccnc1`, the “Percent Effect” value is reported as -27.42%.
The figure for `O=C(CC1CC1)N1CCc2ncc(CN3CCOCC3)n2CC1.O=C(O)C(F)(F)F` is 2.118%.
With `CC(C)Nc1nc(N2CCCC2)nc2c1CN(S(C)(=O)=O)CC2`, the “Percent Effect” value is given as 11%.
Turning to `Cc1cc(C)n(C2=NC(NCCC(C)C)c3c(sc4c3CCCC4)N2)n1` (stereo not drawn), the “Percent Effect” value is listed as 11.87%.
With `Cc1ccc(C2NC(=O)c3cc(C(C)C)sc3N2)cc1` (stereo not drawn) the figure was 19.82%; with `CN1CCCC1c1cncc(C(=O)NCCN2CCCCC2)n1` (stereo not drawn), -9.497%.
Regarding `COCCN1C[C@@H]2CCCO[C@@H]2[C@H](N(C)Cc2ccco2)C1.O=C(O)C(F)(F)F.O=C(O)C(F)(F)F`, the “Percent Effect” value worked out at 1.752%.
With `CCc1nnc2n1CCN(Cc1csc(-c3cnn(C)c3)n1)C2` the figure was 103.2%; with `O=C(CN1CCCCCC1)NCc1cccnc1Oc1ccccc1`, 2.86%; with `CC(C)c1nc2c(n1C)CCN(Cc1nc(-c3ccoc3)no1)C2`, -1.716%.
With `Cc1ccc(N2CCC(N3C[C@@H](CN(C)C)[C@@H](CO)C3)CC2)cc1`, the “Percent Effect” value was -10.07%.
Regarding `CC(C)Cn1ccnc1CNC(=O)NC(C)(C)c1nccs1`, the “Percent Effect” value was determined as -19.09%.
With `O=C(NC1CC2(CCN(CCO)CC2)Oc2ccccc21)c1csnn1` (stereo not drawn) the figure was 10.49%; with `Cl.O=C(Cn1c(-c2ccco2)cc2cccnc21)N1CCCC1`, 2.747%; with `CSCC[C@@H](CO)Nc1ccc(-c2nc(-c3ccccc3C)no2)cn1`, -15.48%.
With `O=C(Cc1ccccc1F)N1C[C@@H]2COC[C@]2(COc2cccnc2)C1.O=C(O)C(F)(F)F` the figure was -4.707%; with `Cc1c(Cl)c(CN2CCCC2Cn2cncn2)nc2ccccc12` (stereo not drawn), 54.06%; with `COc1ccc2[nH]c(CNc3cc(C4CCNCC4)nc(C)n3)cc2c1`, 101.5%.
The figure for `Cc1nc2c(C)cccc2cc1C(=O)N1CCC2(CC1)NCCNC2=O` is -15.56%; for `COCCN(C/C=C/c1ccccc1)Cc1[nH]cnc1C` it is -1.061%.
Consider `Cc1ccc(CN2CCO[C@H]3[C@H](OCc4cccnc4)CC[C@@H]32)o1.O=C(O)C(F)(F)F.O=C(O)C(F)(F)F`, for which the “Percent Effect” value is given as 17.99%.
As to `CCOC(=O)C(C)Nc1cccc(COCc2ccco2)c1` (stereo not drawn), the “Percent Effect” value is given as 104.6%.
The figure for `Cc1cccc(CN2C(=O)C[C@@H]3[C@@H]2CCN3Cc2ccsc2)n1.O=C(O)C(F)(F)F.O=C(O)C(F)(F)F` is -5.235%.

These data come from ChEMBL document CHEMBL3988442, “University of Dundee, Small-Polar-MMV Screening Library” (2021).
